According to PubChem BioAssay (NCI):
Compounds without any hit were thinned out: in the full panel of roughly 83,000, 20% have a hit.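 The endpoint reported here, percent growth, reads 100 for growth as untreated, 0 for no net growth and -100 for all cells dead.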 Active and inactive are the calls of the source. The calls were made as follows: active = growth percent below 10; inactive = the rest.

How the values were obtained:
Test in all cases: NCI-60 one-dose screen, 48 h (100 = growth as untreated, 0 = no growth, -100 = all killed)
Details in all cases: 10 µM unless noted
NCI-H23 lung = tested on: NCI-H23 lung
HOP-62 NSCLC = tested on: HOP-62 NSCLC
NCI-H460 lung = tested on: NCI-H460 lung
HOP-92 NSCLC = tested on: HOP-92 NSCLC
NCI-H522 lung = tested on: NCI-H522 lung
A549/ATCC NSCLC = tested on: A549/ATCC NSCLC
786-0 renal = tested on: 786-0 renal
DU-145 prostate = tested on: DU-145 prostate
K-562 leukemia = tested on: K-562 leukemia
MALME-3M melanoma = tested on: MALME-3M melanoma
MDA-MB-231 breast = tested on: MDA-MB-231 breast
RXF 393 renal = tested on: RXF 393 renal
SF-268 CNS = tested on: SF-268 CNS
SF-295 CNS = tested on: SF-295 CNS
SF-539 CNS = tested on: SF-539 CNS
UACC-257 melanoma = tested on: UACC-257 melanoma
M14 melanoma = tested on: M14 melanoma
HCT-15 colon = tested on: HCT-15 colon
COLO 205 colon = tested on: COLO 205 colon

Measured: growth

COc1cc(/C(C#N)=C/c2nc3c(N4CCOCC4)nc(Cl)nc3n2C)cc(OC)c1OC
active: NCI-H460 lung -3.75% | HOP-92 NSCLC -4.18% | 786-0 renal 6.45% | DU-145 prostate 4.54% | K-562 leukemia 4.64% | MDA-MB-231 breast 9.11% | SF-295 CNS -15% | SF-539 CNS -23.7% | HCT-15 colon 8.94%
inactive: NCI-H23 lung 18.2% | HOP-62 NSCLC 25.1% | NCI-H522 lung 15.7% | A549/ATCC NSCLC 19.5% | MALME-3M melanoma 34.8% | RXF 393 renal 25.7% | SF-268 CNS 17.2% | UACC-257 melanoma 66.2% | M14 melanoma 10.8%

O=c1oc2ccc(Br)cc2c(=O)n1-c1ccc(F)cc1F
active: NCI-H23 lung 4.93% | HOP-62 NSCLC 6.8% | HOP-92 NSCLC -24.4% | NCI-H522 lung -6.16% | A549/ATCC NSCLC 6.77% | 786-0 renal 4.39% | K-562 leukemia 9.74% | MALME-3M melanoma -22.5% | RXF 393 renal 3.17% | SF-295 CNS -11.1% | UACC-257 melanoma -8.2%
inactive: COLO 205 colon 85.5% | DU-145 prostate 18% | MDA-MB-231 breast 14.1% | SF-268 CNS 12.7% | SF-539 CNS 10.7% | M14 melanoma 12%

O=C(CSc1nc2ccccc2c(=O)n1-c1ccccc1)Nc1ccc(C(=O)/C=C/c2ccc(Cl)cc2)cc1
inactive: NCI-H23 lung 93.4% | HOP-62 NSCLC 107% | NCI-H460 lung 100% | HOP-92 NSCLC 97.1% | NCI-H522 lung 85.3% | A549/ATCC NSCLC 97% | 786-0 renal 102% | COLO 205 colon 108% | DU-145 prostate 109% | K-562 leukemia 90.8% | MALME-3M melanoma 95.5% | MDA-MB-231 breast 93.3% | RXF 393 renal 127% | SF-268 CNS 115% | SF-295 CNS 105% | SF-539 CNS 113% | UACC-257 melanoma 89.6% | M14 melanoma 101% | HCT-15 colon 98.1%

CC1=NCC2NC(=O)NC(C)=C12 (stereo unspecified)
inactive: NCI-H23 lung 103% | HOP-62 NSCLC 97.9% | NCI-H460 lung 101% | HOP-92 NSCLC 87.7% | NCI-H522 lung 96.5% | A549/ATCC NSCLC 105% | 786-0 renal 96.9% | COLO 205 colon 108% | DU-145 prostate 104% | K-562 leukemia 110% | MALME-3M melanoma 96% | MDA-MB-231 breast 95% | RXF 393 renal 101% | SF-268 CNS 96.1% | SF-295 CNS 103% | SF-539 CNS 95.8% | UACC-257 melanoma 105% | M14 melanoma 98.5% | HCT-15 colon 103%

CCCSC1=NC2C(N(CC)C(=O)N2CC)N1/N=C/C=C/c1ccccc1[N+](=O)[O-] (stereo unspecified)
active: NCI-H460 lung 5.1% | NCI-H522 lung 0.595% | COLO 205 colon 0.744% | K-562 leukemia 8.86% | RXF 393 renal 0.465% | SF-539 CNS -11.9% | M14 melanoma 1.77%
inactive: NCI-H23 lung 46.5% | HOP-62 NSCLC 49.8% | HOP-92 NSCLC 102% | A549/ATCC NSCLC 35.8% | 786-0 renal 33.4% | DU-145 prostate 19.8% | MALME-3M melanoma 74.3% | MDA-MB-231 breast 22.6% | SF-268 CNS 48.1% | SF-295 CNS 12.9% | UACC-257 melanoma 70.8% | HCT-15 colon 16.1%

O=c1oc2ccc(F)cc2c(=O)n1-c1ccc(Cl)cc1F
active: NCI-H23 lung 4.57% | HOP-62 NSCLC -5.38% | NCI-H460 lung 3.17% | HOP-92 NSCLC -14.3% | NCI-H522 lung -16.9% | A549/ATCC NSCLC 3.43% | 786-0 renal 1.85% | K-562 leukemia 7.39% | MALME-3M melanoma -19.6% | MDA-MB-231 breast -17.2% | RXF 393 renal -2.79% | SF-295 CNS -28.5% | SF-539 CNS 4.31% | UACC-257 melanoma -17.4% | M14 melanoma 5.11% | HCT-15 colon 7.49%
inactive: COLO 205 colon 11.7% | DU-145 prostate 17.1% | SF-268 CNS 12.7%

N#CC(C#N)=Cc1c(-c2ccccc2)[nH]c2ccccc12
active: SF-539 CNS -11.7%
inactive: NCI-H23 lung 41% | HOP-62 NSCLC 35.6% | NCI-H460 lung 16.9% | HOP-92 NSCLC 45.1% | NCI-H522 lung 50.2% | A549/ATCC NSCLC 37.1% | 786-0 renal 40% | COLO 205 colon 20.4% | DU-145 prostate 15.7% | K-562 leukemia 12.7% | MALME-3M melanoma 81.3% | MDA-MB-231 breast 50.2% | SF-268 CNS 44.6% | SF-295 CNS 31.6% | UACC-257 melanoma 52.3% | M14 melanoma 27.7% | HCT-15 colon 35.3%

COC(=O)c1c2c(c(C)[n+]([O-])c1C)C(=O)C=C(NCc1ccc(F)c(F)c1)C2=O
active: NCI-H23 lung -76% | HOP-62 NSCLC -11.8% | NCI-H460 lung -26.3% | HOP-92 NSCLC -37.9% | NCI-H522 lung -53.1% | A549/ATCC NSCLC -24.4% | 786-0 renal -3.8% | DU-145 prostate -99.6% | K-562 leukemia 1.15% | MALME-3M melanoma -100% | MDA-MB-231 breast -31.2% | RXF 393 renal -51% | SF-268 CNS -12.2% | SF-295 CNS -99% | SF-539 CNS -95.7% | UACC-257 melanoma -83% | M14 melanoma -88.2% | HCT-15 colon -83.3%

COc1nc2c(c(=O)n1C)N=C1c3ccccc3C(=O)C1C(c1ccccc1)N2 (stereo unspecified)
inactive: NCI-H23 lung 94.1% | HOP-62 NSCLC 86.9% | NCI-H460 lung 103% | HOP-92 NSCLC 89.2% | NCI-H522 lung 102% | A549/ATCC NSCLC 91.5% | 786-0 renal 84.7% | COLO 205 colon 106% | DU-145 prostate 94.6% | K-562 leukemia 74.8% | MALME-3M melanoma 83.2% | MDA-MB-231 breast 89.2% | SF-268 CNS 85.3% | SF-539 CNS 93.7% | UACC-257 melanoma 96.7% | M14 melanoma 82.9% | HCT-15 colon 90.5%

Cc1ccc(CN2CCC(C(=O)Nc3ccc(-c4cc5ccccc5[nH]4)cc3)CC2)o1
inactive: NCI-H23 lung 69.6% | HOP-62 NSCLC 97.9% | NCI-H460 lung 27.9% | HOP-92 NSCLC 36.8% | NCI-H522 lung 72% | A549/ATCC NSCLC 33.7% | 786-0 renal 38.4% | COLO 205 colon 83.4% | DU-145 prostate 60.2% | MALME-3M melanoma 77.9% | MDA-MB-231 breast 60.7% | RXF 393 renal 54.6% | SF-268 CNS 66.6% | SF-295 CNS 17.2% | SF-539 CNS 84.3% | UACC-257 melanoma 85.4% | M14 melanoma 41.9% | HCT-15 colon 44.2%
active: K-562 leukemia 3.08%

O=C1c2ccc3c4c(ccc(c24)C(=O)N1CCCCO)C(=O)N(CCCCO)C3=O
inactive: NCI-H23 lung 80.5% | HOP-62 NSCLC 83.9% | NCI-H460 lung 89.6% | HOP-92 NSCLC 16% | 786-0 renal 67.8% | MDA-MB-231 breast 64.6% | RXF 393 renal 15.1% | SF-268 CNS 81.3% | SF-295 CNS 46.8% | SF-539 CNS 68.3% | M14 melanoma 23.2% | HCT-15 colon 48.5%
active: NCI-H522 lung -13.4% | COLO 205 colon 5.81% | K-562 leukemia 4.34% | MALME-3M melanoma -7.29% | UACC-257 melanoma -61%

COc1cc(/C=C/C(=O)N2c3ccccc3CC2C)c(OC)c2c1OCO2 (stereo unspecified)
inactive: NCI-H23 lung 90.8% | HOP-62 NSCLC 119% | NCI-H460 lung 98.2% | HOP-92 NSCLC 97.4% | NCI-H522 lung 81.5% | A549/ATCC NSCLC 89.1% | 786-0 renal 94.9% | COLO 205 colon 125% | DU-145 prostate 94.5% | MALME-3M melanoma 101% | MDA-MB-231 breast 92.2% | SF-268 CNS 97% | SF-295 CNS 83.6% | SF-539 CNS 98.3% | UACC-257 melanoma 100% | M14 melanoma 90.7% | HCT-15 colon 69.8%

COc1ccc(C2C3=C(COC3=O)N(CCO)c3cc4c(cc32)OCCO4)cc1 (stereo unspecified)
inactive: NCI-H23 lung 97.2% | HOP-62 NSCLC 80.4% | NCI-H460 lung 77.4% | HOP-92 NSCLC 102% | NCI-H522 lung 58.2% | A549/ATCC NSCLC 76.6% | 786-0 renal 87.5% | COLO 205 colon 84.2% | DU-145 prostate 106% | K-562 leukemia 53.1% | MALME-3M melanoma 103% | MDA-MB-231 breast 91.2% | RXF 393 renal 75.5% | SF-268 CNS 86.5% | SF-295 CNS 55.8% | SF-539 CNS 83.1% | UACC-257 melanoma 69% | M14 melanoma 77.7% | HCT-15 colon 65.6%
